This is an account of results in PubChem BioAssay (Tox21).

Assay [1] has as its target Peroxisome proliferator-activated receptor delta (Homo sapiens) (UniProt Q03181). In words: qHTS assay to identify small molecule agonists of the peroxisome proliferator-activated receptor delta (PPARd) signaling pathway (AID 743212; calls by dose curve). An outline of the steps: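 Cells expressing a UAS-driven beta-lactamase reporter (PPARd-bla HEK293H) were given test compounds after a 5 h settle and kept at 37 C. Reporter activity was then measured as FRET fluorescence using LiveBLAzer B/G substrate.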
In general terms: Quantitative high-throughput screening tests each substance at several concentrations.

Assay [2] has the same target. The assay can be described thus: qHTS assay to identify small molecule antagonists of the peroxisome proliferator-activated receptor delta (PPARd) signaling pathway (AID 743215; active means well fitted inhibition curve with a large enough effect in the signal ratio in the repeat runs, not every such curve was filed as active; the % refers to the signal ratio;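 further: cells stimulated with agonist L165041 at 300 nM final during compound exposure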; further: potency means the concentration at half of the fitted maximal effect). An outline of the steps:
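HEK293H GeneBLAzer PPARd UAS-bla reporter cells; cpd + L165041 300 nM final, 17 h 37 C; LiveBLAzer B/G FRET substrate 2 h RT; fluorescence intensity read-out. Antagonist mode.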

Assay [3] concerns the target Bile acid receptor (Homo sapiens) (UniProt Q96RI1). The assay can be described thus: qHTS assay to identify small molecule antagonists of the farnesoid-X-receptor (FXR) signaling pathway (AID 743217; active means well fitted inhibition curve with a large enough effect in the signal ratio in the repeat runs, not every such curve was filed as active; the % refers to the signal ratio). An outline of the steps:
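Read-out: beta-lactamase FRET fluorescence (LiveBLAzer B/G substrate, 2 h, room temperature) in GeneBLAzer FXR-UAS-bla HEK 293T cells. Compounds were co-dosed with 50 uM chenodeoxycholic acid (final) and incubated 16 h at 37 °C.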

Assay [4] has the same target. In words: qHTS assay to identify small molecule agonists of the farnesoid-X-receptor (FXR) signaling pathway (AID 743220; active means well fitted activation curve with a large enough effect in the signal ratio in the repeat runs, not every such curve was filed as active; the % refers to the signal ratio; further: potency means the concentration at half of the fitted maximal effect). An outline of the steps: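 FXR-UAS-bla HEK 293T cells carrying a UAS-driven beta-lactamase reporter were plated for 5 h at 37C/5% CO2, then exposed to DMSO-dissolved Tox21 10K compounds for 16 h at 37C. A LiveBLAzer B/G FRET substrate was loaded for 2 h at room temperature before fluorescence reading.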

Assay [5] can be described thus: qHTS assay to identify small molecule antagonists of the farnesoid-X-receptor (FXR) signaling pathway - cell viability counter screen (AID 743221; active means well fitted cell-killing curve with a large enough effect in the repeat runs, not every such curve was filed as active; further: nearly all actives have a fitted effect of over 50% in size; further: potency means the concentration at half of the fitted maximal effect). An outline of the steps:
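HEK 293T FXR-bla cells, 5 h pre-incubation; compound + CDCA 50 uM final, 16 h, 37 C; beta-lactamase FRET read first, then CellTiter-Glo luminescence, 30 min RT.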

Assay [6] addresses Vitamin D3 receptor (Homo sapiens) (UniProt P11473). In words: qHTS assay to identify small molecule agonists of the vitamin D receptor (VDR) signaling pathway (AID 743222; calls by dose curve). An outline of the steps: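 Beta-lactamase reporter readout (LiveBLAzer B/G FRET, 2 h RT) in VDR-bla cells after 16 h compound treatment at 37C, 5% CO2; cells pre-incubated 4 h before pin transfer of DMSO solutions.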

Assay [7] can be described thus: qHTS assay to identify small molecule agonists of the vitamin D receptor (VDR) signaling pathway - cell viability counter screen (AID 743224). Further: nearly all actives have a fitted effect of over 50% in size. Further: potency means the concentration at half of the fitted maximal effect. An outline of the steps: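 Cytotoxicity counter screen: VDR-bla cells, 16 h compound exposure at 37C, 5% CO2; CellTiter-Glo luminescence, 30 min RT, same wells as bla read.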
A short description of assay [8]: qHTS assay to identify small molecule agonists of the endoplasmic reticulum stress response signaling pathway (AID 1159516; active means well fitted activation curve with a large enough effect in the signal ratio in the repeat runs, not every such curve was filed as active; the % refers to the signal ratio). An outline of the steps: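 HeLa ESRE-bla reporter line; cpd 5 h, 37 C/5% CO2; LiveBLAzer B/G FRET substrate 2 h RT; ex 405, em 460/530 nm.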
Assay [9] can be described thus: qHTS assay to identify small molecule agonists of the endoplasmic reticulum stress response signaling pathway - cell viability counter screen (AID 1159517; calls by dose curve; further: nearly all actives have a fitted effect of over 50% in size; further: potency means the concentration at half of the fitted maximal effect). An outline of the steps:
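Cpd-treated ESRE-bla HeLa (5 hr, 37 C) → LiveBLAzer 2 hr RT → CellTiter-Glo 30 min RT → luminescence.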

The nature of assay [10]: qHTS assay to identify small molecule antagonists of the retinoid-related orphan receptor gamma (ROR-gamma) signaling pathway - cell viability counter screen (AID 1159520). Further: nearly all actives have a fitted effect of over 50% in size. Further: potency means the concentration at half of the fitted maximal effect. An outline of the steps: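 Tet-on ROR gamma CHO cells (1,000/well) were plated 4 hr, given compounds in DMSO for 2 hr at 37 C, then induced with 1 uM final doxycycline for 16 hr. Viability was read as ATP by CellTiter-Glo luminescence after 30 min.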

The target in assay [11] is Nuclear receptor ROR-gamma (Homo sapiens) (UniProt P51449). In words: qHTS assay to identify small molecule antagonists of the retinoid-related orphan receptor gamma (ROR-gamma) signaling pathway (AID 1159521; further: nearly all actives have a fitted effect of over 50% in size; further: potency means the concentration at half of the fitted maximal effect). An outline of the steps: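 Luminescence readout (ONE-Glo, 30 min RT) after 16 h doxycycline induction; loss of signal scored as antagonism. CHO cells with TET-inducible RORγ and RORE-LUC reporter; compounds added 2 h before 1 uM final doxycycline.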

Assay [12] can be described thus: qHTS assay to identify small molecule agonists of the AP-1 signaling pathway - cell viability counter screen (AID 1159525; calls by dose curve; further: nearly all actives have a fitted effect of over 55% in size; further: potency means the concentration at half of the fitted maximal effect). An outline of the steps: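 Each titration point was normalised to DMSO and tetra n-octyl ammonium bromide controls. The read was Cell Titer Glo luminescence after 30 min at RT, following 5 h compound exposure of ME-180 AP-1-bla cells at 37 °C.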

Assay [13] addresses Retinoic acid receptor RXR-alpha (Homo sapiens) (UniProt P19793). In words: qHTS assay to identify small molecule agonists of the RXR signaling pathway (AID 1159527; calls by dose curve; further: nearly all actives have a fitted effect of over 35% in size). An outline of the steps: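 Agonist mode; 9-cis retinoic acid positive control. HEK 293T UAS-bla reporter cells, 2% charcoal-stripped FBS, 16 hr compound exposure at 37 C/5% CO2. LiveBLAzer B/G FRET substrate 2 hr RT; ex 405, em 460/530 nm.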

The target of assay [14] is Vitamin D3 receptor (Homo sapiens) (UniProt P11473). In words: qHTS assay to identify small molecule antagonists of the vitamin D receptor (VDR) signaling pathway (AID 743223; active means well fitted inhibition curve with a large enough effect in the signal ratio in the repeat runs, not every such curve was filed as active; the % refers to the signal ratio). An outline of the steps:
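Beta-lactamase reporter read-out: FRET substrate fluorescence after 2 h at room temperature, following 16 h exposure of VDR-bla cells to test compound plus 3 nM (final) 1alpha,25-dihydroxyvitamin D3 agonist at 37C.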

The nature of assay [15]: qHTS assay to identify small molecule antagonists of the vitamin D receptor (VDR) signaling pathway - cell viability counter screen (AID 743225). Further: nearly all actives have a fitted effect of over 50% in size. Further: potency means the concentration at half of the fitted maximal effect. An outline of the steps: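 Viability counter screen run in the same wells as the beta-lactamase reporter assay: HEK 293T VDR-UAS-bla cells, 16 h compound exposure at 37C with 3 nM (final) 1-alpha,25-dihydroxyvitamin D3. CellTiter-Glo luminescence, 30 min, room temperature.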

Assay [16] in a line: qHTS assay to identify small molecule agonists of the peroxisome proliferator-activated receptor delta (PPARd) signaling pathway - cell viability counter screen (AID 743211). Further: nearly all actives have a fitted effect of over 55% in size. Further: potency means the concentration at half of the fitted maximal effect. An outline of the steps:
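Read-out: CellTiter-Glo luminescence, 30 min RT, measured in the same wells as the beta-lactamase reporter. Cells: GeneBLAzer PPAR delta UAS-bla HEK293H, 3000 cells/well, compound exposure 17 h at 37C.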

Assay [17] is described as follows: qHTS assay to identify small molecule agonists of the farnesoid-X-receptor (FXR) signaling pathway - cell viability counter screen (AID 743218). Further: nearly all actives have a fitted effect of over 45% in size. Further: potency means the concentration at half of the fitted maximal effect. An outline of the steps: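 Luminescence from CellTiter-Glo, read after 30 min at RT, reports viability of GeneBLAzer FXR-UAS-bla HEK 293T cells treated 16 h with compounds in the wells used for the beta-lactamase reporter.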

The nature of assay [18]: qHTS assay to identify small molecule agonists of the AP-1 signaling pathway (AID 1159526; calls by dose curve; further: potency means the concentration at half of the fitted maximal effect).
A short description of assay [19]: qHTS assay to identify small molecule antagonists of the peroxisome proliferator-activated receptor delta (PPARd) signaling pathway - cell viability counter screen (AID 743213). Further: nearly all actives have a fitted effect of over 50% in size. An outline of the steps:
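Same-well viability: cells pre-incubated 5 h, dosed with compound plus 300 nM L165041, kept 17 h at 37 C, FRET substrate 2 h RT, then CellTiter-Glo 30 min RT and luminescence.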

SMILES strings stand for the structures. Results filed as inconclusive are left out. Activity calls are given as the source filed them. Unless noted, the call rests on the fitted dose curve; in most records, active means well fitted curve in the direction sought with a large enough effect in the repeat runs; inconclusive means weak or mixed curves; inactive means no such curve, though single readings can be large; an effect the other way counts as inactive or inconclusive.

Sequence of Bile acid receptor (Homo sapiens) (Q96RI1 whole entry, looked up): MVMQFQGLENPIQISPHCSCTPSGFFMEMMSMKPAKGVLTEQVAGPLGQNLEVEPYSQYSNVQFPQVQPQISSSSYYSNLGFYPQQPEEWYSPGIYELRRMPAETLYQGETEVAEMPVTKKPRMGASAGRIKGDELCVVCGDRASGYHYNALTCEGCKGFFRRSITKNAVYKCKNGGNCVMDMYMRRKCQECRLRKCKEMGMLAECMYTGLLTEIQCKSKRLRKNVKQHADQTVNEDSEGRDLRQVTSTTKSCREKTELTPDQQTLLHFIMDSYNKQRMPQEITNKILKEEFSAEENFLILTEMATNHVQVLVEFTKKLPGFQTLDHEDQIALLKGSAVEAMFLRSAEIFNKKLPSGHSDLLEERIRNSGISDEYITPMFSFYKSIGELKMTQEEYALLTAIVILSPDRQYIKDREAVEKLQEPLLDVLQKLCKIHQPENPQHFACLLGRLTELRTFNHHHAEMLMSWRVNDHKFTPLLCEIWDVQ
Sequence of Retinoic acid receptor RXR-alpha (Homo sapiens) (P19793 whole entry, looked up): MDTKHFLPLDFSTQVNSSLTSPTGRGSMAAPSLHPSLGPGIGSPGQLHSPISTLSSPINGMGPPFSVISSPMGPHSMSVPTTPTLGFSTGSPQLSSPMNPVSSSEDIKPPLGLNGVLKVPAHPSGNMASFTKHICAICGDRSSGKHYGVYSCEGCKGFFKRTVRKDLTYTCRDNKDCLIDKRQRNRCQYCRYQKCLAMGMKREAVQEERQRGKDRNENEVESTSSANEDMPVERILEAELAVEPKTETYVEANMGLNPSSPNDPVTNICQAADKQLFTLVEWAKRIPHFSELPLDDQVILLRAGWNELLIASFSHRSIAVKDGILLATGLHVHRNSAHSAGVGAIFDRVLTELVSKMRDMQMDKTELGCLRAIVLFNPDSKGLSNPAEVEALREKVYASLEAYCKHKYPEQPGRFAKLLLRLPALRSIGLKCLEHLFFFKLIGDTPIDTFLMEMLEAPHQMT
Sequence of Vitamin D3 receptor (Homo sapiens) (P11473 whole entry, looked up): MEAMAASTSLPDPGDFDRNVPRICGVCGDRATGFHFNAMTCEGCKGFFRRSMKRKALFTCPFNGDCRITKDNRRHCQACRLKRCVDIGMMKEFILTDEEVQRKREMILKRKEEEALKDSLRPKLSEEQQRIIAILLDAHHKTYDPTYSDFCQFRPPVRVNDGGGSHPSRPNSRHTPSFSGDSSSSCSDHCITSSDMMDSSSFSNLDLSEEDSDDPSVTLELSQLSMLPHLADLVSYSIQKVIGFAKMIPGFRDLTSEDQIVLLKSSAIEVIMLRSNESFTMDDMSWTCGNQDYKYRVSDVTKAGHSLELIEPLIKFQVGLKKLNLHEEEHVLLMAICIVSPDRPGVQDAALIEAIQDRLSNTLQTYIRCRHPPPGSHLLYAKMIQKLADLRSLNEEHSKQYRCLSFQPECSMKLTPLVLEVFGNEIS
Sequence of Peroxisome proliferator-activated receptor delta (Homo sapiens) (Q03181 whole entry, looked up): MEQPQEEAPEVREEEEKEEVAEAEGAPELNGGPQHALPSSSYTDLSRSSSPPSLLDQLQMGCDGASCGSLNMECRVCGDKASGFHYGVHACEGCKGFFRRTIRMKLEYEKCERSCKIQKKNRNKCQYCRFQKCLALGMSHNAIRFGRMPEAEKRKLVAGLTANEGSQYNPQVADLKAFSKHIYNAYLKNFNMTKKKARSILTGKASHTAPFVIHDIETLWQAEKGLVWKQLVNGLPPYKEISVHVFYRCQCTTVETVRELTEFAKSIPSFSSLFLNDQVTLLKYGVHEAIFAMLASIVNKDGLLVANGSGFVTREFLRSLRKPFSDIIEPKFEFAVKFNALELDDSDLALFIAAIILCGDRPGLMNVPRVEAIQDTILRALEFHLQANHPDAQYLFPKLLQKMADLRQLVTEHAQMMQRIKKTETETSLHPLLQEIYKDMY

On to `CC(Cc1ccc(O)cc1)NCC(O)c1cc(O)cc(O)c1` (centres undefined), for which the Potency entry in assay [1], in [2], in [3], in [4], in assay [5] and in assay [6] was “inactive” throughout. In addition, the Potency result in assay [7], in assay [8], in assay [9], in assay [10], in [11] and in assay [12] was “inactive” throughout. The Potency result in assay [13] is “inactive”.
`CC1=C2C[C@H]3[C@@H](CC=C4C[C@@H](O)CC[C@@]43C)[C@@H]2CC[C@]12O[C@@H]1C[C@H](C)CN[C@H]1[C@H]2C`: the Potency result in assay [2], in assay [3], in assay [5], in [14], in [7] and in [15] was “inactive” each time. Besides, the Potency entry in assay [8], in assay [9], in assay [10] and in assay [12] was “inactive” each time. For the same compound, the Potency was 10.7 µM (active) in assay [4] and 8.41 µM (active) in assay [11].
For `O=C(O)CCCCCCNC1c2ccccc2CCc2ccccc21`, the Potency result in [16], in assay [2], in [3], in [17], in [4] and in assay [5] was “inactive” each time. In addition, the Potency entry in assay [14], in assay [7], in assay [15], in assay [9], in assay [10] and in assay [11] was “inactive” in each case. Moreover, the Potency result in assay [12] and in assay [13] was “inactive” throughout. For the same compound, the Potency in assay [18] is 10.7 µM (active).
As to `Oc1cc(Cl)c(Cl)c(Cl)c1Cl`, the Potency in assay [17] is 47.8 µM (active); in [7] it was 24 µM (active); in [10], 53.2 µM (active); in assay [11], 23.8 µM (active). For the same compound, the Potency entry in [4], in [5], in [9] and in assay [12] was “inactive” in each case.
For the compound `Cc1cnc2c(C(=O)O)c(Cl)ccc2c1`, the Potency entry in assay [16], in assay [19], in assay [3], in assay [17], in assay [4] and in [7] was “inactive” each time. Also, the Potency entry in assay [15], in [8], in assay [10], in assay [18] and in assay [13] was “inactive” in each case.
In the case of `C#CCC1=C(C)C(OC(=O)C2C(C=C(C)C)C2(C)C)CC1=O` (centres undefined), the Potency entry in assay [2], in [17], in assay [5], in assay [6], in assay [8] and in assay [9] was “inactive” each time. Besides, the Potency entry in [12] is “inactive”.
For `C[N+]1(C)[C@@H]2CC[C@H]1CC(OC(=O)C(CO)c1ccccc1)C2` (some centres undefined), the Potency result in assay [16], in assay [1], in assay [19], in assay [2], in [7] and in assay [15] was “inactive” throughout. Further, the Potency entry in [8], in assay [9], in [10], in assay [12], in assay [18] and in [13] was “inactive” throughout.
Take `CCOP(=O)(OCC)Oc1nc(Cl)c(Cl)cc1Cl`: the Potency was 38.7 µM (active) in assay [16], 12.2 µM (active) in assay [2] and 48.3 µM (active) in assay [11]. The Potency entry in assay [9], in [10] and in assay [12] was “inactive” throughout.
For `CC(O)C(=O)[O][Hg][c]1ccccc1` (centres undefined), the Potency in [16] is 1.38 µM (active); in assay [17], 1.23 µM (active); in [5], 2.75 µM (active); in assay [7], 1.23 µM (active); in assay [15], 1.74 µM (active); in assay [9], 1.1 µM (active). The values for the Potency in assay [10], in assay [11] and in assay [12] were 1.37 µM (active), 0.486 µM (active) and 2.45 µM (active), respectively. Further, the Potency entry in assay [6] was “inactive”.
